Laboratory results published in PubChem BioAssay (EPA / NIEHS).
Active and inactive are the calls of the source. Rule for the calls: active = hit-call score of the fitted dose curve at least 0.9, where 1 is the maximum; inactive = score below 0.9.

Test: APR_HepG2_StressKinase_24hr: Apredica 24-hour HepG2 Assay for Stress Kinase (AID 2282922)
Details: HepG2 stress kinase (phospho-c-Jun) imaging, actives raise or lower the signal
Procedure, shortened: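 HepG2 cells exposed 24 h to 0.39–200 uM compound in duplicate (0.5% v/v DMSO final). Cells fixed in 3.7% formaldehyde, permeabilized and immunostained for phospho-c-Jun; read by high-content fluorescence imaging, fitted bidirectionally against DMSO.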
In the case of `OCCOc1ccccc1`, the outcome is reported as “inactive”.
With `CC1(c2ccc(Oc3ccccc3)cc2)OC(=O)N(Nc2ccccc2)C1=O` (stereo not given) the outcome was “inactive”.
With `CC(C)(C)C(O)C(Oc1ccc(Cl)cc1)n1cncn1` (stereo not given) the outcome was “inactive”.
With `O=S1OCC2C(CO1)C1(Cl)C(Cl)=C(Cl)C2(Cl)C1(Cl)Cl` (stereo not given) the outcome was “inactive”.
With `CC(C)OC(=O)Nc1cccc(Cl)c1` the outcome was “inactive”.
With `COP(=S)(OC)Oc1ccc([N+](=O)[O-])cc1` the outcome was “inactive”.
With `O=C(O)C(F)(F)C(F)(F)C(F)(F)C(F)(F)C(F)(F)C(F)(F)C(F)(F)F` the outcome was “inactive”.
For `Cc1[nH]c(=O)n(C(C)(C)C)c(=O)c1Cl`, the outcome was “inactive”.
For `O=[N+]([O-])c1c(Cl)c(Cl)c(Cl)c(Cl)c1Cl`, the outcome was “inactive”.
In the case of `CCCN(CCOc1c(Cl)cc(Cl)cc1Cl)C(=O)n1ccnc1`, the outcome is reported as “inactive”.
In the case of `O=S(=O)(O)C(F)(F)C(F)(F)C(F)(F)C(F)(F)C(F)(F)C(F)(F)C(F)(F)C(F)(F)F`, the outcome is reported as “inactive”.
For `Oc1cc(Cl)ccc1Oc1ccc(Cl)cc1Cl`, the outcome was “inactive”.
In the case of `CCC(C)(NC(=O)c1cc(Cl)c(C)c(Cl)c1)C(=O)CCl` (stereo not given), the outcome is reported as “inactive”.
With `CNC(=O)Oc1ccccc1OC(C)C` the outcome was “inactive”.
In the case of `CNC(=O)CSP(=S)(OC)OC`, the outcome is reported as “inactive”.
For `O=C1c2ccccc2C(=O)N1SC(Cl)(Cl)Cl`, the outcome was “inactive”.
With `ClC1C(Cl)C(Cl)C(Cl)C(Cl)C1Cl` (stereo not given) the outcome was “inactive”.
With `[2H]C1([2H])[n+]2ccccc2-c2cccc[n+]2C1([2H])[2H]` the outcome was “inactive”.
For `COC(=O)c1ccccc1CS(=O)(=O)NC(=O)Nc1nc(OC)cc(OC)n1`, the outcome was “inactive”.
With `CC[C@H](C)[C@H]1O[C@]2(C=C[C@@H]1C)C[C@@H]1C[C@@H](C/C=C(\C)[C@@H](O[C@H]3C[C@H](OC)[C@@H](O[C@H]4C[C@H](OC)[C@@H](O)[C@H](C)O4)[C@H](C)O3)[C@@H](C)/C=C/C=C3\CO[C@@H]4[C@H](O)C(C)=C[C@@H](C(=O)O1)[C@]34O)O2` (tested in a mixture with another compound) the outcome was “inactive”.
